The text below walks through data of PubChem BioAssay (EPA / NIEHS).

Records with an inconclusive call do not appear. Calls of active or inactive are those of the source. Rule for the calls, unless noted: active = hit-call score of the fitted dose curve at least 0.9, where 1 is the maximum; inconclusive = response in the unintended direction; inactive = score below 0.9.

The target of test [1] is Retinoic acid receptor RXR-alpha (Homo sapiens) (UniProt P19793). As to the kind of experiment: ATG_RXRa_TRANS: Attagene TRANS-FACTORIAL HepG2 Assay for human Retinoid X Receptor alpha (RXRa) (AID 2283012). Summed up: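 Cells (HepG2) carried transiently transfected GAL4-responsive reporter units. Following a 24 h chemical incubation, reporter mRNA induction was read via RT-PCR fragment analysis; DMSO served as negative control and baseline.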

Test [2] has as its target human Retinoid X Receptor beta (RXRb), RXRB (gene 6257) (UniProt P28702). As to the kind of experiment: ATG_RXRb_TRANS: Attagene TRANS-FACTORIAL HepG2 Assay for human Retinoid X Receptor beta (RXRb) (AID 2283013). Summed up: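 Multiplexed TRANS reporter assay in HepG2; 24 h dosing; reporter mRNA by RT-PCR/CE fluorescence; gain-of-signal relative to DMSO.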
In test [3] the target is human Thyroid Receptor alpha (THRa1), THRA (gene 7067) (UniProt P10827). As to the kind of experiment: ATG_THRa1_TRANS: Attagene TRANS-FACTORIAL HepG2 Assay for human Thyroid Receptor alpha (THRa1) (AID 2283014). Summed up: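 First, HepG2 cells receive multiple GAL4-UAS reporter units and the chimeric receptor. They are then dosed for 24 h, after which RNA is reverse-transcribed, amplified, labelled, HpaI-cut and sized by capillary electrophoresis; gain relative to DMSO is scored.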

Read-out in test [4]: E-selectin (Homo sapiens) (UniProt P16581)
As to the kind of experiment: BSK_3C_Eselectin: BioMAP Diversity Plus: 3C Assay for Eselectin Biomarker Activity (AID 2283015; active = hit-call score of the fitted dose curve at least 0.9, where 1 is the maximum; inactive = score below 0.9;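 note: cell surface E-selectin protein quantified by ELISA 24 h after dosing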). The conditions noted are these: primary human endothelial cells (HUVEC); actives raise or lower the signal. Summed up:
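Human vascular endothelium from umbilical vein is exposed to test chemicals for 24 h. E-selectin levels are read by ELISA and compared with DMSO controls.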

Read-out in test [5]: Interleukin-1 alpha (IL1a), IL1A (gene 3552)
As to the kind of experiment: BSK_BE3C_IL1a: BioMAP Diversity Plus: BE3C Assay for Interleukin-1 alpha (IL1a) Biomarker Activity (AID 2283016; active = hit-call score of the fitted dose curve at least 0.9, where 1 is the maximum; inactive = score below 0.9). The conditions noted are these: primary human bronchial epithelial cells; actives raise or lower the signal. Summed up: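 Cultures of primary human bronchial epithelial cells receive test chemical. After 24 h, IL-1a is quantified by ELISA, while parallel wells are fixed in TCA and SRB-stained for total protein. Changes in either direction are fitted relative to DMSO.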

Read-out in test [6]: Monocyte Chemoattractant Protein-1 (MCP1), CCL2 (gene 6347)
Kind of test: BSK_3C_MCP1: BioMAP Diversity Plus: 3C Assay for Monocyte Chemoattractant Protein-1 (MCP1) Biomarker Activity (AID 2283017; active = hit-call score of the fitted dose curve at least 0.9, where 1 is the maximum; inactive = score below 0.9). The conditions noted are these: primary human endothelial cells (HUVEC); actives raise or lower the signal. Put shortly:
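Endothelial cells from human umbilical vein are dosed with chemical, cultured 24 h, then assayed for MCP-1 by ELISA; both increases and decreases are modelled against DMSO controls.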

Read-out in test [7]: Monocyte Chemoattractant Protein-1 (MCP1), CCL2 (gene 6347)
As to the kind of experiment: BSK_4H_MCP1: BioMAP Diversity Plus: 4H Assay for Monocyte Chemoattractant Protein-1 (MCP1) Biomarker Activity (AID 2283018; active = hit-call score of the fitted dose curve at least 0.9, where 1 is the maximum; inactive = score below 0.9). To be noted: primary human endothelial cells (HUVEC); actives raise or lower the signal. Put shortly:
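Readout: MCP-1 ELISA on compound-treated HUVEC, sampled 24 h post-dosing. Baseline and negative control DMSO; bidirectional fit. Overt toxicity checked alongside by sulforhodamine B protein staining at time of biomarker measurement.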

Read-out in test [8]: Human Leukocyte Antigen - DR isotype (HLADR), HLA-DRA (gene 3122)
Kind of test: BSK_3C_HLADR: BioMAP Diversity Plus: 3C Assay for Human Leukocyte Antigen - DR isotype (HLADR) Biomarker Activity (AID 2283019; active = hit-call score of the fitted dose curve at least 0.9, where 1 is the maximum; inactive = score below 0.9;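 note: ELISA of cell-surface HLA-DR on HUVEC 24 h after dosing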). The conditions noted are these: primary human endothelial cells (HUVEC); actives raise or lower the signal. Put shortly: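 Endothelial cells from human umbilical vein are treated with test chemical; after 24 h, HLA-DR levels are measured by ELISA. Data are fitted in both directions using DMSO as the baseline.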

Read-out in test [9]: Interleukin-8 (IL8), CXCL8 (gene 3576)
Kind of test: BSK_3C_IL8: BioMAP Diversity Plus: 3C Assay for Interleukin-8 (IL8) Biomarker Activity (AID 2283020; active = hit-call score of the fitted dose curve at least 0.9, where 1 is the maximum; inactive = score below 0.9). To be noted: primary human endothelial cells (HUVEC); actives raise or lower the signal. Summed up:
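Human vascular endothelial cells (umbilical vein) in the 3C system; IL-8 level detected by ELISA at 24 h post-dose, with DMSO as baseline.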

Read-out in test [10]: Monokine induced gamma interferon (MIG), CXCL9 (gene 4283)
Kind of test: BSK_3C_MIG: BioMAP Diversity Plus: 3C Assay for Monokine induced gamma interferon (MIG) Biomarker Activity (AID 2283021; active = hit-call score of the fitted dose curve at least 0.9, where 1 is the maximum; inactive = score below 0.9). The conditions noted are these: primary human endothelial cells (HUVEC); actives raise or lower the signal. Put shortly: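 After 24 h of treatment, human umbilical vein endothelial cultures (3C system) had their MIG biomarker level determined by ELISA, with DMSO serving as negative control.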

Test [11] deals with human Vitamin D Receptor (VDR), VDR (gene 7421) (UniProt P11473). Kind of test: ATG_VDR_TRANS: Attagene TRANS-FACTORIAL HepG2 Assay for human Vitamin D Receptor (VDR) (AID 2283022). Summed up: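 Fluorescence of labelled reporter cDNA fragments, resolved by capillary electrophoresis, gives mRNA induction after 24 h treatment of HepG2 cells carrying transfected Gal4-fusion reporter units. Activity is fitted in the positive direction with DMSO as baseline.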

A short description of test [12]: BSK_3C_SRB: Viability Assessment in the BioMAP Diversity Plus: 3C Assay (AID 2283023; active = hit-call score of the fitted dose curve at least 0.9, where 1 is the maximum; inactive = score below 0.9;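 note: cells read 24 h after compound dosing; fitted both ways against DMSO so a hit may be signal rise or drop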). To be noted: primary human endothelial cells (HUVEC). Summed up:
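Cells were dosed with chemical, cultured 24 h, fixed with 10% TCA, stained with 0.1% SRB and read at 560 nm. Human umbilical vein endothelium was used; DMSO served as negative control and baseline.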

Read-out in test [13]: Matrix Metallopeptidase 1 (MMP1), MMP1 (gene 4312)
As to the kind of experiment: BSK_BE3C_MMP1: BioMAP Diversity Plus: BE3C Assay for Matrix Metallopeptidase 1 (MMP1) Biomarker Activity (AID 2283024; active = hit-call score of the fitted dose curve at least 0.9, where 1 is the maximum; inactive = score below 0.9). The conditions noted are these: primary human bronchial epithelial cells; actives raise or lower the signal. Put shortly:
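Dose cells, wait 24 h, run MMP1 ELISA; cells are human bronchial epithelial primaries. Both increases and decreases relative to DMSO counted.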

Read-out in test [14]: Pselectin, SELP (gene 6403)
As to the kind of experiment: BSK_4H_Pselectin: BioMAP Diversity Plus: 4H Assay for Pselectin Biomarker Activity (AID 2283026; active = hit-call score of the fitted dose curve at least 0.9, where 1 is the maximum; inactive = score below 0.9). To be noted: primary human endothelial cells (HUVEC); actives raise or lower the signal. Summed up:
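Human vascular endothelium from umbilical vein; P-selectin measured by ELISA at 24 h post-dose, with cytotoxicity checked by sulforhodamine B total-protein staining in parallel cultures (0.1% SRB after 10% TCA fixation, read at 560 nm).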

Test [15] can be described thus: BSK_4H_SRB: Viability Assessment in the BioMAP Diversity Plus: 4H Assay (AID 2283027; active = hit-call score of the fitted dose curve at least 0.9, where 1 is the maximum; inactive = score below 0.9;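 note: cells exposed to compound for 24 h before staining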). The conditions noted are these: primary human endothelial cells (HUVEC). Put shortly: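 Absorbance at 560 nm of SRB-stained total protein served as the viability read-out in confluent primary human umbilical vein endothelium 24 h after chemical treatment. Curves were fitted bidirectionally against DMSO as negative control.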

Test [16] is described as follows: BSK_BE3C_SRB: Viability Assessment in the BioMAP Diversity Plus: BE3C Assay (AID 2283028; active = hit-call score of the fitted dose curve at least 0.9, where 1 is the maximum; inactive = score below 0.9). The conditions noted are these: primary human bronchial epithelial cells. Put shortly:
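Overt cytotoxicity was assessed as total protein in confluent human primary bronchial epithelial cultures 24 h after chemical addition, using 0.1% sulforhodamine B staining read at 560 nm.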

Read-out in test [17]: Urokinase-type plasminogen activator receptor (uPAR), PLAUR (gene 5329)
As to the kind of experiment: BSK_4H_uPAR: BioMAP Diversity Plus: 4H Assay for Urokinase-type plasminogen activator receptor (uPAR) Biomarker Activity (AID 2283030; active = hit-call score of the fitted dose curve at least 0.9, where 1 is the maximum; inactive = score below 0.9). To be noted: primary human endothelial cells (HUVEC); actives raise or lower the signal. Put shortly: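 Chemicals are dosed onto human vascular endothelial primary cells (umbilical vein). After 24 h, uPAR is read by ELISA. Gain or loss of signal is fitted relative to DMSO.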

Read-out in test [18]: Vascular endothelial growth factor receptor 2 (Homo sapiens) (UniProt P35968)
Kind of test: BSK_4H_VEGFRII: BioMAP Diversity Plus: 4H Assay for Vascular endothelial growth factor receptor 2 (VEGFR2) Biomarker Activity (AID 2283031; active = hit-call score of the fitted dose curve at least 0.9, where 1 is the maximum; inactive = score below 0.9). To be noted: primary human endothelial cells (HUVEC); actives raise or lower the signal. Summed up:
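VEGFRII levels on human vascular endothelial primary cells were determined by ELISA at 24 hours post-dosing, with gain- or loss-of-signal fitted against DMSO controls.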

Read-out in test [19]: Human Leukocyte Antigen - DR isotype (HLADR), HLA-DRA (gene 3122)
Kind of test: BSK_BE3C_HLADR: BioMAP Diversity Plus: BE3C Assay for Human Leukocyte Antigen - DR isotype (HLADR) Biomarker Activity (AID 2283032; active = hit-call score of the fitted dose curve at least 0.9, where 1 is the maximum; inactive = score below 0.9). The conditions noted are these: primary human bronchial epithelial cells; actives raise or lower the signal. Summed up:
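Signal came from an ELISA for HLA-DR in human bronchial epithelial primary cells harvested 24 h after treatment; gain- and loss-of-signal fitting used DMSO controls as reference.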

Read-out in test [20]: Vascular cell adhesion molecule 1 (VCAM1), VCAM1 (gene 7412)
Kind of test: BSK_4H_VCAM1: BioMAP Diversity Plus: 4H Assay for Vascular cell adhesion molecule 1 (VCAM1) Biomarker Activity (AID 2283033; active = hit-call score of the fitted dose curve at least 0.9, where 1 is the maximum; inactive = score below 0.9;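 note: cell-surface VCAM-1 protein measured by ELISA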). To be noted: primary human endothelial cells (HUVEC); actives raise or lower the signal. Summed up:
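Endpoint derived from bidirectional fitting against DMSO controls of VCAM-1 ELISA signal in umbilical vein endothelial cells sampled at 24 h following treatment.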

human Thyroid Receptor alpha (THRa1), THRA (gene 7067), sequence (P10827 whole entry, looked up, the tested form may be a part): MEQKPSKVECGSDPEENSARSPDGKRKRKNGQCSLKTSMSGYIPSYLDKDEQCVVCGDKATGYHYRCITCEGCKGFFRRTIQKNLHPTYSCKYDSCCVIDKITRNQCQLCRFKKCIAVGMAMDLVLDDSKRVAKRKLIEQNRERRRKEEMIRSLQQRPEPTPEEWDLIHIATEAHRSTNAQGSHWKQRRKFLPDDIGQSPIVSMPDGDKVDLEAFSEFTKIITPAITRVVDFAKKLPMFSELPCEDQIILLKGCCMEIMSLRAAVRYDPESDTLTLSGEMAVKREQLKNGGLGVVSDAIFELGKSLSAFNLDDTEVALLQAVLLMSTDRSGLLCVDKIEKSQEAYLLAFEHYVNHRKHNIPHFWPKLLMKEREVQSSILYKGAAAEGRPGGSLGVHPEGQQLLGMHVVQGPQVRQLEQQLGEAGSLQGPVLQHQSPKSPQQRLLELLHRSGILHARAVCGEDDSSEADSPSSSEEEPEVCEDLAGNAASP
human Vitamin D Receptor (VDR), VDR (gene 7421), sequence (P11473 whole entry, looked up, the tested form may be a part): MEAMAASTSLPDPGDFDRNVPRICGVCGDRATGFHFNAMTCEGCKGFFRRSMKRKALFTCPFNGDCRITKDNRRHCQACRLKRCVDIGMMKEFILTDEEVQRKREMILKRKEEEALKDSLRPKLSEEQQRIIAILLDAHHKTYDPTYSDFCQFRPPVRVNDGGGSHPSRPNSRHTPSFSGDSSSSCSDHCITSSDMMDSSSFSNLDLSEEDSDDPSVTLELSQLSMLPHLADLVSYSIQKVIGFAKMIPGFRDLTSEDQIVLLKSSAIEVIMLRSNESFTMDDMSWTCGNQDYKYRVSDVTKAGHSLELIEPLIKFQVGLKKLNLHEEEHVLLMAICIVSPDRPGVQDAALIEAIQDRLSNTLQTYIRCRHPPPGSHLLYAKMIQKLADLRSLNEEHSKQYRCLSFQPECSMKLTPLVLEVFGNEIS
human Retinoid X Receptor beta (RXRb), RXRB (gene 6257), sequence (P28702 whole entry, looked up, the tested form may be a part): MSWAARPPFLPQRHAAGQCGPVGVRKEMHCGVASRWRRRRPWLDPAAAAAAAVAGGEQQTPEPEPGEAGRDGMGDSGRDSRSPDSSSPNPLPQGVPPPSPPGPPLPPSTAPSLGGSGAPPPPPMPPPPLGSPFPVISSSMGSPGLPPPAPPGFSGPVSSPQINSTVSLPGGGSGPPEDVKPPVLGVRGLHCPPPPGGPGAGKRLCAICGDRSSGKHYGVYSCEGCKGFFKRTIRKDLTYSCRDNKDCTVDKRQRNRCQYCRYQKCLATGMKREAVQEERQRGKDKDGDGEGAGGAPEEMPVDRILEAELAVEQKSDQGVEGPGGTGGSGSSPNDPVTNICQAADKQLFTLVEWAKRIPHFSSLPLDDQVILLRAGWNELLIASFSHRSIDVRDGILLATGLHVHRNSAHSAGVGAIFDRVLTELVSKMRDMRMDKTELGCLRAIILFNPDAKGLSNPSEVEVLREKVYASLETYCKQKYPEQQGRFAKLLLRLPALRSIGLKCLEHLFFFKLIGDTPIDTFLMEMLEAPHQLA
Retinoic acid receptor RXR-alpha (Homo sapiens), sequence (P19793 whole entry, looked up, the tested form may be a part): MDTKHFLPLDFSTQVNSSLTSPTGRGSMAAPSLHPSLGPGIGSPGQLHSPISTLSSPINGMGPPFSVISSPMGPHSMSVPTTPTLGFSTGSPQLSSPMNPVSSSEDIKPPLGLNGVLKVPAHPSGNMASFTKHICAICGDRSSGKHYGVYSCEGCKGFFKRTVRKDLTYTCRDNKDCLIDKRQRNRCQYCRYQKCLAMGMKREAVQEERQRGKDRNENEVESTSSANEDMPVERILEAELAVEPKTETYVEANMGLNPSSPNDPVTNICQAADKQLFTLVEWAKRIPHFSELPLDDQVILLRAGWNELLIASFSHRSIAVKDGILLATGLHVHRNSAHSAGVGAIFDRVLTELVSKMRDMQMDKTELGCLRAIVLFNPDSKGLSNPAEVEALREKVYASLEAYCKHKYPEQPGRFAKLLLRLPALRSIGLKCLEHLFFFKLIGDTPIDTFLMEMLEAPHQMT
E-selectin (Homo sapiens), sequence (P16581 whole entry, looked up): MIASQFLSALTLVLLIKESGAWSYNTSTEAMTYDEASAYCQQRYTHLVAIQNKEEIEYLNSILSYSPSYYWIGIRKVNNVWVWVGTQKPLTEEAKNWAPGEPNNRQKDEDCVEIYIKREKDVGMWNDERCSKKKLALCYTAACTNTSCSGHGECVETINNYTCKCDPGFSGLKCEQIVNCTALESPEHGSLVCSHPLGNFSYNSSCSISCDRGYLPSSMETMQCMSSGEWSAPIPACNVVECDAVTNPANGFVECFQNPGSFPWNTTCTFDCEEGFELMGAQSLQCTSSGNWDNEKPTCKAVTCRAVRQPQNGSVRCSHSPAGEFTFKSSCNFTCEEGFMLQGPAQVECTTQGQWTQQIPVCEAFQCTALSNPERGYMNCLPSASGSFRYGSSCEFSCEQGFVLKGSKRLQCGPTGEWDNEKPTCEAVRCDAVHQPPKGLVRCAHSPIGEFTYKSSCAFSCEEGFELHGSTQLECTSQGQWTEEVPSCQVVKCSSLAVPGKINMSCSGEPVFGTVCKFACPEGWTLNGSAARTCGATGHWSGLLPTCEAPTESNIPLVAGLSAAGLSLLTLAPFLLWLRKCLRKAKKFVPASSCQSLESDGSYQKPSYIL

Regarding `CCCCCCCCC(=O)OCC`, the outcome in test [1], in test [2] and in test [3] was inactive.

Consider `Nc1ccc(Oc2ccc(N)c(N)c2)cc1`, for which the result in test [1], in test [2] and in test [3] was inactive.

On to `CCCCCCCCc1ccc(Nc2ccc(CCCCCCCC)cc2)cc1`, for which the outcome in test [1], in [2], in test [3], in [4], in test [5] and in [6] was inactive. Besides, the result in test [7], in test [8], in test [9], in test [10], in test [11] and in test [12] was inactive. The outcome in test [13], in test [14], in test [15], in test [16], in [17] and in test [18] was inactive. In addition, the outcome in test [19] and in test [20] was inactive.

Regarding `[Cl][Bi]([Cl])([c]1ccccc1)([c]1ccccc1)[c]1ccccc1`, the AC50 (in general, the concentration at which the activity in the assay is half-maximal) in test [1] was 5.6 µM (active); in test [2], 1.04 µM (active). Besides, the compound was classed as inactive in test [3].

Regarding `CC(C)(C)c1ccc(-c2ccc(C(C)(C)C)cc2)cc1`, the compound was called inactive in test [1], in test [2] and in [3].

As for `COc1c2ccoc2cc2oc(=O)ccc12`, the outcome in [1], in test [2] and in test [3] was inactive.

Take `c1ccc(CCCc2ccncc2)cc1`: the call in test [1], in test [2] and in test [3] was inactive.

As to `CCCCCCCCCCC=CC#N`, the call in test [1] and in test [3] was inactive. Moreover, the AC50 in test [2] was 49.2 µM (active).

In the case of `CCc1ccc2c(c1)C(=O)c1ccccc1C2=O`, the result in test [1], in test [2], in test [3] and in test [11] was inactive.

As for `O=CN1CCCCC1`, the compound was called inactive in test [1], in test [2] and in test [11].

Regarding `CCCCCCCCCCc1ccccc1`, the outcome in test [1], in test [3] and in [11] was inactive. In test [2], the AC50 was 49.1 µM (active).

Consider `CC=CCO`, for which the call in test [1], in [2], in test [3] and in test [11] was inactive.

On to `CN1C(=O)N(C)C(O)C1O` (centres undefined), for which the result in test [1], in test [2], in test [4], in test [5], in test [6] and in [7] was inactive. The result in test [8], in test [9], in test [10], in [12], in test [13] and in test [14] was inactive. In addition, the result in [15], in test [16], in test [17], in test [18], in [19] and in [20] was inactive.

On to `CC(=O)NS(=O)(=O)c1ccc(N)cc1`, for which the result in [1], in test [2] and in test [11] was inactive.

As to `C(=CC=Nc1ccccc1)C=CNc1ccccc1`, the compound was called inactive in [1], in test [2] and in [11].

With `O=S1(=O)OC(c2ccc(O)cc2)(c2ccc(O)cc2)c2ccccc21`, the outcome in [1], in [2], in test [3] and in test [11] was inactive.

In the case of `O=C1OC(=O)c2cc(Oc3ccc4c(c3)C(=O)OC4=O)ccc21`, the outcome in test [1], in test [2], in test [3] and in [11] was inactive.

In the case of `CC(CC=O)c1ccccc1` (centres undefined), the result in test [1], in test [2] and in [11] was inactive.

On to `O=C(c1ccccc1)C1CCC1`, for which the outcome in test [1], in test [2] and in test [11] was inactive.
